The values that follow come from ChEMBL document CHEMBL1157539, “Thousands of chemical starting points for antimalarial lead identification” (Nature, 2010).

Common to all, as to assay type: functional
Test [1] deals with Plasmodium falciparum. The test can be described thus: GSK_TCMDC: Inhibition of Plasmodium falciparum 3D7 in whole red blood cells, using parasite LDH activity as an index of growth. Test compounds present at 2uM.
Test [2] relates to Plasmodium falciparum. The test can be described thus: GSK_TCMDC: Inhibition of Plasmodium falciparum Dd2 in whole red blood cells, using parasite LDH activity as an index of growth. Test compounds present at 2uM.
Another test has as its system HepG2. Description: GSK_TCMDC: Percent inhibition of human HepG2 cell line. Test compounds present at 10uM.

The structures appear in SMILES notation.

Turning to `CC(C)(C)C(=O)Nc1ccc(N2CCN(C(c3ccccc3)c3ccccc3)CC2)c(Cl)c1`, the results for the Inhibition in the test with Plasmodium falciparum [1], in the test on Plasmodium falciparum [2] and in the test with HepG2 were 92%, 94% and 0%, respectively.
Take `CS(=O)(=O)c1ccc(CNCc2cccc(-c3ccc(-c4nc5cc(C(F)(F)F)ccc5[nH]4)cc3)c2)cc1.O=C(O)C(F)(F)F`: the Inhibition – broadly, the relative decrease from the control value, in per cent – was 100% in the test with Plasmodium falciparum [1], 96% in the test with Plasmodium falciparum [2] and 31% in the test on HepG2.
The matching figures for `CC(=O)Nc1ccc(C(=O)Nc2ccc(-c3cccc(-c4nc5ccccc5[nH]4)c3)cc2)cn1`: 99%, 84% and 34%.
For `COc1cc2c(cc1CCNCCCCNCCc1cc3c(cc1OC)CCCC3)CCCC2.CS(=O)(=O)O`, the Inhibition came out at 100% in the test with Plasmodium falciparum [1], 36% with Plasmodium falciparum [2] and 100% in the test with HepG2.
For the compound `O=[N+]([O-])c1cccc(Nc2nccc(-c3cnn4ncccc34)n2)c1`, the Inhibition with Plasmodium falciparum [1] was 87%; in the test on Plasmodium falciparum [2], 74%; with HepG2, 33%.
As for `O=C(Nc1ccc(Oc2ccccc2)cc1)N[C@@H](Cc1ccc(O)cc1)C(=O)NC1CCN(Cc2ccc(O)c([N+](=O)[O-])c2)C1` (some centres not stated), the Inhibition in the test on Plasmodium falciparum [1] worked out at 100%; with Plasmodium falciparum [2], 0%; in the test on HepG2, 0%.
Take `COc1cc2nc(N3CCC(c4ccccc4)CC3)nc(NCc3ccc(=O)[nH]c3)c2cc1OC`: the figures for the Inhibition in the test with Plasmodium falciparum [1], in the test with Plasmodium falciparum [2] and in the test on HepG2 were 100%, 58% and 12%, respectively.
Regarding `Cc1cc(-c2c[nH]c3ncc(-c4cccc5ncccc45)cc23)ccc1C(=O)O.O=C(O)C(F)(F)F`, the Inhibition was determined as 99% in the test on Plasmodium falciparum [1], 77% with Plasmodium falciparum [2] and 31% with HepG2.
For the compound `Nc1nccc2ccc(-c3ccc(OCc4ccccc4)cc3)cc12.O=C(O)C(F)(F)F`, the Inhibition in the test on Plasmodium falciparum [1] was determined as 100%; with Plasmodium falciparum [2] it was 67%; with HepG2, 40%.
As to `O=C(O)C(F)(F)F.Oc1ccc(CCNc2nc(NCCCOc3cccc(CN4CCCCC4)c3Cl)nc(N3CCNCC3)n2)cc1`, the Inhibition turned out to be 100% with Plasmodium falciparum [1], 22% in the test on Plasmodium falciparum [2] and 26% with HepG2.
In the same order, the values of `COc1ccc(CN(C)CCCSc2ccc(NC(=O)c3cccc4c(=O)cc(-c5ccccc5)[nH]c34)cc2)cc1OC` are 93%, 94% and 15%.
As for `CCOc1ccc(-c2nonc2NC(=O)c2ccccc2)cc1OCC`, the Inhibition in the test on Plasmodium falciparum [1] is reported as 99%; in the test on Plasmodium falciparum [2], 100%; with HepG2, 6%.
For the compound `CCOC(=O)NC1=NC(C)(C)N(OCCCOc2cc(Cl)c(Cl)cc2Cl)C(NC(=O)OCC)=N1`, the Inhibition in the test on Plasmodium falciparum [1] came out at 91%; in the test on Plasmodium falciparum [2], 97%; with HepG2, 63%.
Regarding `COc1cc(C=NNc2cc(C)nc3c(OC)cccc23)cc(OC)c1OC`, the Inhibition is 94% in the test on Plasmodium falciparum [1], 49% in the test on Plasmodium falciparum [2] and 2% with HepG2.
With `COc1cc2nc(N3CCC(CNC(=O)c4ccc(-c5ccc(C(=O)N(C)C)cc5)cc4)CC3)nc(N)c2cc1OC`, the Inhibition turned out to be 100% with Plasmodium falciparum [1], 89% with Plasmodium falciparum [2] and 20% with HepG2.
In the same order, the values of `Nc1ccc(-c2ccc(NC(=O)Nc3ccccc3)cc2)cn1` are 91%, 93% and 0%.
The matching figures for `CN(C)Cc1cccc(-c2cc3c(-c4cnn(C)c4)c(Cl)cnc3[nH]2)c1`: 96%, 21% and 75%.
In the case of `COc1cccc2c1CCN(CCN1CCC(NC(=O)c3ccc(-c4cccc(Cl)c4Cl)cc3)CC1)C2`, the figures for the Inhibition in the test with Plasmodium falciparum [1], with Plasmodium falciparum [2] and in the test with HepG2 were 100%, 38% and 47%, respectively.
In the same order, the values of `CCn1c(-c2nonc2N)nc2c(-c3cccc(NC(=O)Nc4ccc(C(F)(F)F)cc4)c3)ncc(OCCCN)c21.O=C(O)C(F)(F)F` are 94%, 63% and 36%.
As to `CCN(CC)CCN(Cc1ccc(-c2ccc(C(F)(F)F)s2)cc1)C(=O)Cn1c(CCc2cccc(F)c2F)nc(=O)c2ccccc21.O=C(O)C(O)C(O)C(=O)O`, the figures for the Inhibition in the test on Plasmodium falciparum [1], in the test on Plasmodium falciparum [2] and with HepG2 were 94%, 31% and 43%, respectively.
Turning to `COc1ccc2nccc(N3CCN(CCNCc4ccc5c(n4)NC(=O)CO5)CC3)c2c1.Cl`, the Inhibition in the test with Plasmodium falciparum [1] was found to be 92%; in the test on Plasmodium falciparum [2], 5%; in the test with HepG2 it was 18%.
Take `OCC1CCN(Cc2cccc(C#Cc3cc4ncnc(Nc5ccc(OCc6cccc(F)c6)c(Cl)c5)c4s3)n2)CC1`: the Inhibition with Plasmodium falciparum [1] is reported as 99%; with Plasmodium falciparum [2] it was 95%; in the test with HepG2, 41%.
With `Cc1cc(N[C@@H](CC(C)C)C(=O)Nc2ccccc2)nc(Nc2ccccc2)n1.O=C(O)C(F)(F)F`, the Inhibition came out at 99% in the test with Plasmodium falciparum [1], 93% in the test with Plasmodium falciparum [2] and 0% with HepG2.
Consider `Cc1[nH]c(C)c(-c2ccc(OCc3ccc(F)cc3)cc2)c(=O)c1Br`, for which the Inhibition in the test with Plasmodium falciparum [1] came to 98%; in the test on Plasmodium falciparum [2] it was 97%; in the test on HepG2 it was 16%.
On to `O=C(/C=C/c1ccc(Cl)c(Cl)c1)NCCCCCN1CCC(NC(=O)Nc2ccc(F)c(Cl)c2)CC1`, for which the figures for the Inhibition with Plasmodium falciparum [1], with Plasmodium falciparum [2] and with HepG2 were 100%, 11% and 98%, respectively.
On to `O=C(NCCc1ccc(Cl)c(Cl)c1)c1ccc(CNC(=O)c2ccc(O)c(-c3ccc(Cl)c(Cl)c3)c2)cc1`, for which the results for the Inhibition in the test on Plasmodium falciparum [1], with Plasmodium falciparum [2] and with HepG2 were 97%, 3% and 0%, respectively.
The matching figures for `CCCC(C(=O)OCCN(CC)CC)(c1ccc(Cl)cc1)c1ccc(Cl)cc1.Cl`: 91%, 87% and 7%.
With `CCNc1cc(C(=O)N[C@@H](Cc2ccccc2)[C@H](O)CNC(CC)c2cccc(Cl)c2)cc(N2CCCC2=O)c1.Cl` (some centres not stated), the figures for the Inhibition in the test on Plasmodium falciparum [1], with Plasmodium falciparum [2] and in the test with HepG2 were 97%, 99% and 12%, respectively.
For the compound `Cc1cc(CNCC2CCC(CNCCCc3ccccc3)CC2)ccc1O` (configuration not stated), the Inhibition worked out at 100% in the test with Plasmodium falciparum [1], 0% in the test with Plasmodium falciparum [2] and 25% in the test with HepG2.
